The subject of assay [1] is Plasmodium falciparum Sir2 (PF13_0152, Sir2A). As to the kind of experiment: Plasmodium falciparum Sir2A binding compounds – biochemical, small-molecule microarray, 635 nm fluorescence, primary screen (AID 1098).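 Also: score merges spot fluorescence intensity with its signal-to-noise ratio.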 The note with it: fluorescence 635 nm, higher = more signal.
Assay [2] in a line: probe aDKK1 binding to arrayed compounds – biochemical, biotinylated probe, 635/667 nm fluorescence, primary screen (AID 1099).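 Also: score merges 667nm spot fluorescence with signal to noise across triplicate slides; reference of the scale not given here.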 The following applies: small-molecule microarray, higher = more signal.
Assay [3] is described as follows: probe aCHRDL2 binding to arrayed compounds – biochemical, biotinylated probe, 635/667 nm fluorescence, primary screen (AID 1100). The following applies: small-molecule microarray, higher = more signal.
Assay [4] is described as follows: change in splice reporter luminescence, either direction, cell-based, HEK293, spliceosome inhibition project, primary screen (AID 1101).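 Also: HEK293 cells carrying a splicing-competent luciferase reporter gene; test concentration not given here.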 The note with it: HEK293 splicing luciferase reporter, 24 h, higher = more signal, called active from +8 up or from −8 down. On the technique in general: In a reporter assay the amount or activity of a reporter protein is the signal.

Assay [5] deals with Fibroblast growth factor 10 (Homo sapiens) (UniProt O15520). The experiment in a line: compounds binding fibroblast growth factor 10 – biochemical, small-molecule microarray, 635 nm fluorescence, primary screen (AID 1102). The following applies: FGF10 binding, fluorescence 635 nm, higher = more signal.
Sequence of Fibroblast growth factor 10 (Homo sapiens) (O15520 whole entry, looked up): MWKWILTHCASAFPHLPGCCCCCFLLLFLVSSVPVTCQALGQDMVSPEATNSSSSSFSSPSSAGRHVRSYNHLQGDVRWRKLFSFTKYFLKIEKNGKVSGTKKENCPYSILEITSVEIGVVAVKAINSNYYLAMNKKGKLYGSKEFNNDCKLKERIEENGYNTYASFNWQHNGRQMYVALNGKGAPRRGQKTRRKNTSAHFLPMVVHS
Assay [6] has as its system glycogen synthase kinase-3 (GSK3A per assay name; protocol says GSK3B). The experiment in a line: compounds binding glycogen synthase kinase-3 – biochemical, small-molecule microarray, 635 nm fluorescence, GSK3A, primary screen (AID 1103). Also: the record names both GSK3A and GSK3B. The note with it: fluorescence 635 nm, higher = more signal.
Assay [7] has as its target Epidermal growth factor receptor (Homo sapiens) (UniProt P00533). The experiment in a line: compounds binding epidermal growth factor receptor – biochemical, small-molecule microarray, 635 nm fluorescence, primary screen (AID 1104).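 Also: score merges 667 nm emission intensity with spot signal to noise over triplicate slides.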 The following applies: EGFR binding, higher = more signal.
Assay [8] concerns the target Follistatin-related protein 3 (Homo sapiens) (UniProt O95633). The experiment in a line: compounds binding follistatin-related protein 3 – biochemical, small-molecule microarray, 635 nm fluorescence, primary screen (AID 1105).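 Also: score merges emission near 667 nm and signal to noise per printed spot across three slides.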 The following applies: FSTL3 binding, higher = more signal.
For assay [9], the target named is Dickkopf-related protein 1 (Homo sapiens) (UniProt O94907). The experiment in a line: small molecules binding DKK1 protein – biochemical, small-molecule microarray, 635 nm fluorescence scan, primary screen (AID 1106).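 Also: score merges emission near 667 nm with signal to noise over three replicate slides.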 The note with it: higher = more signal.
Sequence of Dickkopf-related protein 1 (Homo sapiens) (O94907 whole entry, looked up): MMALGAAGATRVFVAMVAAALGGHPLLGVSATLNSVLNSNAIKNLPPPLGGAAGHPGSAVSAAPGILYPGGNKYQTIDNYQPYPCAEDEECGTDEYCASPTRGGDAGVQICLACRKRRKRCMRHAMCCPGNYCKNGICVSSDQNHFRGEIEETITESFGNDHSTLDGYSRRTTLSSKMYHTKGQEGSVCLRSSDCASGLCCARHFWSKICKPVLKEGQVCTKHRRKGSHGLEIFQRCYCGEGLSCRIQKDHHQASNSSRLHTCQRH
Assay [10] deals with Inhibin beta A chain (activin A). The experiment in a line: small molecules binding activin A – biochemical, small-molecule microarray, 635 nm fluorescence scan, primary screen (AID 1107).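 Also: mouse activin A protein probed at 4.33 µg/mL on printed slides; score merges bound-protein fluorescence near 667 nm with spot signal-to-noise.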 The note with it: INHBA, higher = more signal.

Active and inactive are the calls of the source.

Sequence of Epidermal growth factor receptor (Homo sapiens) (P00533 whole entry, looked up): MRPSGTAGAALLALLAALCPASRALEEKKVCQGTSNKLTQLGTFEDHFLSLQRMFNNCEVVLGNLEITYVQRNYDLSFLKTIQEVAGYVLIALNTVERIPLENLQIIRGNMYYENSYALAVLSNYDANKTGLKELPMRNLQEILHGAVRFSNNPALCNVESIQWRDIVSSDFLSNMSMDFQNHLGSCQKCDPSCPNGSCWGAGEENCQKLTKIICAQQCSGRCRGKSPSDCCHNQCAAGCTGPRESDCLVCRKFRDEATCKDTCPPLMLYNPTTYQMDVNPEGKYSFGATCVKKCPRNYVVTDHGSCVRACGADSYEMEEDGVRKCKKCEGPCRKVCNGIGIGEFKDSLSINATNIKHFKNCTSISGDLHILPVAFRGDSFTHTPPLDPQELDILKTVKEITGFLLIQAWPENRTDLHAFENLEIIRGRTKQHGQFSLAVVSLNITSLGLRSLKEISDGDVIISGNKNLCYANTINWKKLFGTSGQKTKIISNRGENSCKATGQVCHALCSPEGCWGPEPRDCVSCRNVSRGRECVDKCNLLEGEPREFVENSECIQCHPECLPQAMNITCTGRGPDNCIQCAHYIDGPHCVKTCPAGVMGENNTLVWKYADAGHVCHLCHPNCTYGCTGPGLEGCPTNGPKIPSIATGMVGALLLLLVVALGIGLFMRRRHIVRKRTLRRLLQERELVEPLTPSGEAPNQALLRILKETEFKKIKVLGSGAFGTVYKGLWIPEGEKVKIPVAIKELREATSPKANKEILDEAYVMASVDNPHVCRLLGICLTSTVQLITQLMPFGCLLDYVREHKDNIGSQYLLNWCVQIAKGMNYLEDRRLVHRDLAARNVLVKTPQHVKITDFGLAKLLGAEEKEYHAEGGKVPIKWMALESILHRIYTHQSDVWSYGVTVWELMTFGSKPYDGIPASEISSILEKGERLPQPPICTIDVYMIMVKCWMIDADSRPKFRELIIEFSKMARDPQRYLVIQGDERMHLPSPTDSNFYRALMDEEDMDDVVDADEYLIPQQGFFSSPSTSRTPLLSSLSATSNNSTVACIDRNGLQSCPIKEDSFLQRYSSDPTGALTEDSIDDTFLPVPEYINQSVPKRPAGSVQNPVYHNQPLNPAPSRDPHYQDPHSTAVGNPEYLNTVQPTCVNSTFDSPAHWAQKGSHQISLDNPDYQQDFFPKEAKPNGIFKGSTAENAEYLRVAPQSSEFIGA
Sequence of Follistatin-related protein 3 (Homo sapiens) (O95633 whole entry, looked up): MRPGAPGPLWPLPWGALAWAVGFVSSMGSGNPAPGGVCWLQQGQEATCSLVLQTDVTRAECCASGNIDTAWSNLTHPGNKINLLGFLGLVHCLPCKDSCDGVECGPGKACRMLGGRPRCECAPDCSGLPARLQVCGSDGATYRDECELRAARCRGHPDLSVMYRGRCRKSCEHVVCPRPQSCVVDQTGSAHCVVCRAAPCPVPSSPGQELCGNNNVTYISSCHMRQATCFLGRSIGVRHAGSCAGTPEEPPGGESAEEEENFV

For `O=C1NC(=O)C2C1C=CC(C(O)C1CCCCC1)N2Nc1ccccn1` (stereo not given), the composite z-score in [1] is 0.488; in assay [2], 0.174; in assay [3] it was 0.279; in assay [5] it was 0.355; in assay [6], -0.133; in [7] it was 0.391. The composite z-score in assay [8] came to 0.402; in assay [9], 0.254; in assay [10], 1.26. Besides, the z-score in [4] was 1.31 (inactive).

Turning to `C=CC[C@H](O)c1ccc(O)c(F)c1`, the composite z-score in [1] was 0.399; in assay [2], -0.727; in [3], 0.328; in assay [5], -0.809; in [6] it was -1.13; in [7], -1.23. The composite z-score is -0.418 in [8], -1.97 in [9] and -2.89 in assay [10]. The z-score in assay [4] is -0.339 (inactive).

Turning to `COc1ccc(C(=O)Nc2cccc(CN3C(=O)[C@]4(O[C@H](CC(=O)N(CCO)Cc5ccccc5)[C@@H]([Si](C)(C)c5ccc(OC)cc5)[C@@H]4C)c4ccccc43)c2)cc1`, the composite z-score in assay [1] is 1.12; in assay [2] it was -0.275; in assay [3] it was 0.123; in [5], 1.11; in assay [6], -0.117; in [7], 0.666. For the same compound, the results for the composite z-score in assay [8], in [9] and in assay [10] were 0.702, 0.649 and 0.794, respectively. Moreover, in assay [4], the z-score was 0.288 (inactive).

Consider `COC(=O)C(CC#Cc1ccc2c(c1)[C@]1(C(=O)N2)[C@H](C(=O)N2CCN(c3ncccn3)CC2)[C@H]2C(=O)O[C@H](c3ccccc3)[C@H](c3ccccc3)N2[C@@H]1c1ccc(O)cc1)C(=O)OC`, for which the composite z-score in assay [1] turned out to be 1.57; in assay [2], 2.26; in assay [3] it was 1.34; in assay [5], 1.09; in assay [6], 1.37; in [7], 1.18. Moreover, the composite z-score was 1.47 in [8], 0.856 in assay [9] and 1.59 in assay [10]. Besides, the z-score in [4] was -0.0485 (inactive).

As to `CS(=O)(=O)CCOC(=O)C1=CC(CCCO)=CC(C2CC2)N(Cc2sc3ccccc3c2Cl)C=C1C(=O)OCCS(C)(=O)=O` (stereo not given), the composite z-score in [1] was 1.38; in assay [2] it was 0.33; in assay [3], 0.669; in assay [5], 0.705; in [6] it was 0.838; in [7], -0.0062. The composite z-score in assay [8] came to 0.856; in assay [9] it was 0.018; in assay [10], 1.36. Moreover, the z-score in [4] was 0.385 (inactive).

On to `COC(=O)[C@@]1(Cc2ccc(F)cc2)[C@H]2c3cc(C(=O)N4CCCC4)n(CCc4c[nH]c5cc(F)ccc45)c3C[C@H]2CN1C(=O)c1ccccc1`, for which the composite z-score in assay [1] was 1.05; in [2], 0.593; in assay [3], 0.852; in assay [5], 1.14; in [6], 1.32; in assay [7] it was 0.146. Moreover, the composite z-score in assay [8] turned out to be 1.25; in [9], 0.736; in [10], 1.09. In addition, the z-score in assay [4] was -0.685 (inactive).

As to `CCOC(=O)C1=CCC(c2cccn2C(=O)OC(C)(C)C)N(S(=O)(=O)c2ccc(C)cc2)C1` (stereo not given), the composite z-score amounted to 1.45 in assay [1]; 0.484 in [2]; 0.574 in [3]; 0.404 in assay [5]; 1.3 in assay [6]; 0.698 in assay [7]. Also, the results for the composite z-score in assay [8], in assay [9] and in assay [10] were 0.922, 0.0815 and 1.46, respectively. Also, the z-score in assay [4] is -0.799 (inactive).

In the case of `COc1ccc([Si](C)(C)[C@H]2[C@H](CC(=O)N(CCO)Cc3ccccc3)O[C@@]3(C(=O)N(Cc4ccc(N5C(=O)c6cccc7cccc5c67)cc4)c4ccccc43)[C@@H]2C)cc1`, the composite z-score is 0.899 in assay [1]; 0.0486 in [2]; 0.0598 in assay [3]; 0.994 in assay [5]; -0.461 in [6]; 0.303 in [7]. For the same compound, the composite z-score in [8] worked out at 0.614; in [9], 0.541; in [10], 0.803. Further, the z-score in assay [4] was -1.1 (inactive).

Take `CN1C(=O)C2C=CC(C(O)c3ccc([N+](=O)[O-])cc3)N(Nc3ccccc3)C2C1=O` (stereo not given): the composite z-score was determined as 1.25 in assay [1]; 0.279 in [2]; 0.998 in assay [3]; 0.898 in assay [5]; 0.895 in [6]; 0.0754 in assay [7]. In addition, the composite z-score in [8] was 1.01; in [9], -0.157; in assay [10], 0.905. For the same compound, in assay [4], the z-score is 0.293 (inactive).

On to `COC(=O)[C@@]1(Cc2ccc(F)cc2)[C@H]2c3cc(C(=O)N4CCCC4)n(Cc4ccc(OC(F)(F)F)cc4)c3C[C@H]2CN1C(=O)c1ccccc1`, for which the composite z-score in assay [1] is 0.776; in assay [2], 0.142; in assay [3] it was 0.548; in assay [5], -0.135; in assay [6] it was -0.141; in assay [7], -0.564. For the same compound, the results for the composite z-score in assay [8], in [9] and in assay [10] were -1.03, -0.559 and 0.602, respectively. For the same compound, the z-score in assay [4] is 1.08 (inactive).

As to `COC(=O)[C@H]1N=C(c2ccc(OCCCO)cc2)O[C@H]1c1ccccc1N=[N+]=[N-]`, the composite z-score in assay [1] is 1.08; in assay [2], 0.927; in assay [3] it was 1.34; in assay [5] it was -0.0781; in assay [6], 0.205; in assay [7], -0.454. Also, the composite z-score in [8] was -0.359; in assay [9], -0.529; in [10] it was 1.21. Besides, the z-score in assay [4] is -0.977 (inactive).

As to `C=C(COC)C(=O)CC[C@H](OC(C)=O)c1ccc(CO)o1`, the composite z-score in assay [1] was 1.44; in assay [2] it was -0.362; in assay [3] it was -0.566; in [5], 0.757; in [6], -0.646; in assay [7], -0.0826. Moreover, the results for the composite z-score in assay [8], in assay [9] and in [10] were 0.47, 0.488 and 1.03, respectively. The z-score in assay [4] is -1.35 (inactive).

Turning to `COC(=O)[C@H](Cc1ccccc1)N1CC(C)(OC)O[C@@H](Cc2ccccc2)[C@H]1/C=C/C1CC1` (stereo not given in full), the composite z-score in assay [1] was 0.292; in [2], -0.158; in assay [3], 0.0982; in assay [5], -0.105; in [6], 0.178; in assay [7], -0.359. The composite z-score in assay [8] was -0.151; in assay [9] it was -0.268; in assay [10], 0.609. In addition, the z-score in assay [4] is -0.579 (inactive).

Consider `COC(=O)[C@@]1(Cc2ccc(OC)cc2)[C@@H]2[C@@H](CC(=O)[C@H]2CC(=O)C(=O)N(C)C)CN1C(=O)c1ccccc1`, for which the composite z-score worked out at 0.625 in assay [1]; 1.64 in assay [2]; 1.49 in assay [3]; 1.27 in [5]; 1.18 in [6]; 0.638 in assay [7]. Moreover, the composite z-score in assay [8] is 1.17; in [9], -0.458; in assay [10], 0.18. The z-score in assay [4] is -1.53 (inactive).

As to `C=C(CCCC)C(=O)CC[C@@H](OC(C)=O)c1ccc(OCCO)cc1`, the composite z-score was 0.476 in assay [1]; -0.276 in assay [2]; -0.169 in assay [3]; 1.48 in [5]; -0.198 in assay [6]; -0.678 in assay [7]. Also, the values for the composite z-score in [8], in assay [9] and in [10] were 0.824, 0.268 and 0.204, respectively. Besides, the z-score in [4] was 3.03 (inactive).

As for `COCCOC(=O)N1C(=O)[C@@]2(c3ccccc31)[C@H](C(=O)Nc1nc3ccccc3s1)[C@H]1C(=O)O[C@H](c3ccccc3)[C@H](c3ccccc3)N1[C@@H]2c1ccccc1OCCO`, the composite z-score was found to be 1.53 in assay [1]; 0.114 in assay [2]; 0.653 in [3]; 0.906 in assay [5]; 0.783 in [6]; 0.209 in assay [7]. The composite z-score was determined as 0.678 in assay [8], 0.0159 in assay [9] and 0.769 in assay [10]. Further, the z-score in [4] is -0.794 (inactive).
